Counter-ions that a name gives are not always drawn.
System: MDA-MB-468
Test: phospho-S6 immunofluorescence (DAPI-normalised), per-plate z-score; higher = higher phospho-S6 signal (less pathway suppression)
Details: 24 h
Experimental: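 GPCR-targeted compound library (MedChemExpress HY-L006) tested on MDA-MB-468 PTEN-null TNBC cells in 384-well plates at 0.1, 1 or 10 uM, combined with vehicle, GDC0941 450 nM or lapatinib 1 uM, for 24 h. Phospho-S6 (S240/244) immunofluorescence normalised to DAPI and expressed as a per-plate z-score; values are the mean of biological triplicates.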

SMILES | phospho-S6 immunofluorescence (z-score) (co-treatment: GDC0941 450 nM) | phospho-S6 immunofluorescence (z-score) (co-treatment: lapatinib 1 uM) | phospho-S6 immunofluorescence (z-score) (co-treatment: vehicle)
CC(=O)OCC(=O)[C@@]12OC(C)(C)O[C@@H]1C[C@H]1[C@@H]3C[C@H](F)C4=CC(=O)C=C[C@]4(C)[C@@]3(F)[C@@H](O)C[C@@]12C [Fluocinonide] (compound 10 µM) | -0.28 | 0.59 | 0.62
CN(C)CCN(Cc1ccccc1)c1ccccn1 [Tripelennamine (hydrochloride)] (compound 10 µM) | -0.07 | -0.31 | -0.41
NC(=O)c1ccc[n+]([O-])c1 [Nicotinamide N-oxide] (compound 10 µM) | 0.09 | 0.22 | -0.26
CC(C)C(=O)OCC(=O)[C@@]12O[C@H](C3CCCCC3)O[C@@H]1C[C@H]1[C@@H]3CCC4=CC(=O)C=C[C@]4(C)[C@H]3[C@@H](O)C[C@@]12C [Ciclesonide] (compound 10 µM) | -3.85 | 0 | -1.25
CC[C@H](C)[C@@H]1NC(=O)[C@H](Cc2ccc(OC)cc2)NC(=O)CCCSC[C@@H](C(=O)N2CCC[C@H]2C(=O)N[C@@H](CC(C)C)C(=O)NCC(N)=O)NC(=O)[C@H](CC(N)=O)NC(=O)[C@H](CCC(N)=O)NC1=O [Carbetocin] (compound 10 µM) | 0.31 | -0.07 | 0.3
CC(C)Cc1ccc([C@@H](C)C(=O)NS(C)(=O)=O)cc1 [Reparixin] (compound 10 µM) | 0.03 | 0.34 | -1.14
O=C(Nc1cccc(Cl)c1)c1ccccn1 (compound 10 µM) | -1.46 | 0.72 | -0.86
CNS(=O)(=O)Cc1ccc2[nH]cc(CCN(C)C)c2c1 [Sumatriptan (succinate)] (compound 10 µM) | 0.01 | 0.48 | 0.55
CN1CCC(=C2c3ccccc3CC(=O)c3sccc32)CC1 [Ketotifen (fumarate)] (compound 10 µM) | 0.55 | -0.44 | 0.26
CN1C2CCCC1CC(NC(=O)c1nn(C)c3ccccc13)C2 (centres undefined) [Granisetron (Hydrochloride)] (compound 10 µM) | 1.08 | 0.62 | -0.01
CC(C)(O)c1ccccc1CC[C@@H](SCC1(CC(=O)O)CC1)c1cccc(/C=C/c2ccc3ccc(Cl)cc3n2)c1 [Montelukast (sodium)] (compound 10 µM) | 0.45 | 0.97 | 1.39
Cc1ccccc1C(=O)Nc1ccc(C(=O)N2CCCC(O)c3cc(Cl)ccc32)c(C)c1 (centres undefined) [Tolvaptan] (compound 10 µM) | 0.01 | -1.6 | -0.25
O=C(COc1ccc(C(=O)c2ccccc2)cc1)NC1CCN(Cc2ccccc2)CC1 [AdipoRon] (compound 10 µM) | -4.84 | -4.87 | -1.92

Source: the supplement of paper PMC7411640
